In the supplement of paper PMC10849652:
About 7,900 targets were measured; listed, in parts, are those with a hit and a random draw of the rest. About 0.6% of all pairs of compound and target were hits.

Assays:
Assay in all cases: log2 fold change, soluble protein after heating vs DMSO (PISA); higher = thermal stabilisation; K562 cells, 10 uM, 30 min; active = over 0.2 and 3.5 SD of the protein, either way, in both replicates (recomputed)
[1] = compound: C1=CC=C(C=C1)[C@H](COC2=CC3=C(C=C2)NC(=O)N3)NC(=O)C4=CC=CN(C4=O)CC5=CC(=C(C=C5)F)F
Summary of the method: (§1)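 Values are thermal stability changes relative to control samples and are taken from duplicates. They are stated as log2 fold changes. Before quantification by TMTpro 16plex LC-MS/MS with equalised channel sums, K562 cells at 2×10^6 cells/mL were treated with 10 μM compound for 30 min, heated in aliquots for 3 min across 48°C-58°C, pooled, extracted in PBS with 0.5% NP-40 at 4°C, and centrifuged at 21,000xg for 90 min to give the soluble supernatant.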

[2] = compound: CC1=C(SC2=C1C(=N[C@H](C3=NN=C(N32)C)CC(=O)N)C4=CC=C(C=C4)Cl)C
Summary of the method: as §1

[3] = compound: CC1=C2C(=CC=C1)N=C(N(C2=O)C3=CC=CC=C3C)CN4C=NC5=C(N=CN=C54)N
Summary of the method: as §1

[4] = compound: Cc1sc2c(c1C)C(c1ccc(Cl)cc1)=N[C@@H](CC(=O)OC(C)(C)C)c1nnc(C)n1-2
Summary of the method: as §1

[5] = compound: c1ccc([C@@H]2C[C@H]2NC2CCNCC2)cc1
Summary of the method: as §1

Measured: log2 fold change

UBLCP1 (UniProt Q8WVY7)
inactive: [1] -0.066 | [2] 0.067 | [3] 0.066 | [4] -0.018 | [5] 0.011

XPOT (UniProt O43592)
inactive: [1] -0.028 | [2] 0.06 | [3] 0.083 | [4] -0.002 | [5] -0.001

VPS72 isoform 2 (UniProt Q15906)
inactive: [1] 0.123 | [2] -0.106 | [3] 0.055 | [4] 0.05 | [5] -0.013

WARS1 (UniProt G3V3P2)
inactive: [1] 0.095

TNFAIP8 isoform 4 (UniProt O95379)
inactive: [1] -0.021 | [2] 0.026 | [3] 0.02 | [4] -0.042 | [5] -0.011

TOM1 isoform 2 (UniProt O60784)
inactive: [1] 0.044 | [2] 0.001 | [3] -0.074 | [4] 0.046 | [5] 0.008

UHRF1BP1 (UniProt Q6BDS2)
Chain of UniProt Q6BDS2 (Q6BDS2 whole entry, looked up): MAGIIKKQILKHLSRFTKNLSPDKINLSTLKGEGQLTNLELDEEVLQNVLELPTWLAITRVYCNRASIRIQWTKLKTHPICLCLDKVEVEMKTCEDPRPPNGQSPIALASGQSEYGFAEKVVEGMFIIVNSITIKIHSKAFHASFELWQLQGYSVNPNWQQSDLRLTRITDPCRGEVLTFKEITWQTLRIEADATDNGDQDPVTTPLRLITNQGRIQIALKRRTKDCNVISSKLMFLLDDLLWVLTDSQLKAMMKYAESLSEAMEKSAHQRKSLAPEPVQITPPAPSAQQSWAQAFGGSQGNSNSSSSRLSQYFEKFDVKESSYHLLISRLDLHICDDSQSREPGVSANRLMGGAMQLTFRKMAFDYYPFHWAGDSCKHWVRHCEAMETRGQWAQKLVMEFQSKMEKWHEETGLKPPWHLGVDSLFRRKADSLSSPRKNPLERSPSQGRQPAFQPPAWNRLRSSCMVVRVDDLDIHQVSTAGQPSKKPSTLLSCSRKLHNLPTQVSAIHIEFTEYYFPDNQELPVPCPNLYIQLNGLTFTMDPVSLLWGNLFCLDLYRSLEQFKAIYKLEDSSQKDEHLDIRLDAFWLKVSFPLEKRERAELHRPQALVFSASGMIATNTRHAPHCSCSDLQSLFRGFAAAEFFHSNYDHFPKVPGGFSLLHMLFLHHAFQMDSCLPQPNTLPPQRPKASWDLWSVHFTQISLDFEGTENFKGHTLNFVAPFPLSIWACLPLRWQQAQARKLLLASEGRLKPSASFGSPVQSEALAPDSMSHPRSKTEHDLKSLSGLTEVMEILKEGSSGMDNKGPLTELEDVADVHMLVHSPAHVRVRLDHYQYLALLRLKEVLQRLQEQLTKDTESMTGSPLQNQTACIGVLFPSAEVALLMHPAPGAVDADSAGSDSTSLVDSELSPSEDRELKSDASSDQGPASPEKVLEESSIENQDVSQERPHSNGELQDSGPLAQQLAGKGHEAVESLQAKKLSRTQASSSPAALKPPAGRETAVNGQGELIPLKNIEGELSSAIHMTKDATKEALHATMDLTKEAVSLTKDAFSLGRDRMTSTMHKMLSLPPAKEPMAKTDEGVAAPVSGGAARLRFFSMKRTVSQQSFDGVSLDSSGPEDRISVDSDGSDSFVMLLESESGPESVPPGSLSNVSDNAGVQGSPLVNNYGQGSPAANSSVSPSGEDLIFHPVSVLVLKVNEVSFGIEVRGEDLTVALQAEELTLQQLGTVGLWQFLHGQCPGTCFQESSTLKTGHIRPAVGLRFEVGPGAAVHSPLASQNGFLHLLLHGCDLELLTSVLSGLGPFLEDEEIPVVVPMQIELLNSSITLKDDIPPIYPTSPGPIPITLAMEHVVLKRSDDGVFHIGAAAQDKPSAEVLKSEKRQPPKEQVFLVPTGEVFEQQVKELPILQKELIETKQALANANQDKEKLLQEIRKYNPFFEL
inactive: [1] -0.01 | [2] 0.109 | [3] 0.006 | [4] -0.001 | [5] -0.007

WDCP (UniProt Q9H6R7)
inactive: [1] 0.013 | [2] 0 | [3] -0.015 | [4] 0.039 | [5] 0.145

WARS1 (UniProt G3V5U1)
inactive: [1] 0.193

TMEM161A (UniProt Q9NX61)
Chain of UniProt Q9NX61 (Q9NX61 whole entry, looked up): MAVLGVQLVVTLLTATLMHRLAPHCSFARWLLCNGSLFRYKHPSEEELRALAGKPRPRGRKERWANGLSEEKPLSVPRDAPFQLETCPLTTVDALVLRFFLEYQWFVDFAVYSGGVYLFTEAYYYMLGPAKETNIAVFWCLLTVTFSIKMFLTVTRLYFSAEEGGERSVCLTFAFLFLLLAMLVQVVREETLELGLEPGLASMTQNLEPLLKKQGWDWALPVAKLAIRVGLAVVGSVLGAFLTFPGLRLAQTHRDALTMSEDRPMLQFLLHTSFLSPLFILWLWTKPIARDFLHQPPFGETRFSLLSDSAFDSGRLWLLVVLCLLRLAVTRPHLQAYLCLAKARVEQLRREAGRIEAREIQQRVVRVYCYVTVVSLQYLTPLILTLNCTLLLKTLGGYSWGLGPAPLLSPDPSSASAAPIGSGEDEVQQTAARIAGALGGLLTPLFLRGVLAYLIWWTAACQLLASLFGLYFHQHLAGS
inactive: [1] -0.055 | [2] 0.017 | [3] 0.098 | [4] -0.133 | [5] 0.003

VPS41 (UniProt P49754)
inactive: [1] -0.028 | [2] 0.06 | [3] 0.152 | [4] -0.017 | [5] -0.052

TOMM5 isoform 2 (UniProt Q8N4H5)
Chain of UniProt Q8N4H5 (Q8N4H5 whole entry, looked up): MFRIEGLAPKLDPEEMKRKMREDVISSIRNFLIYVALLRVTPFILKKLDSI
inactive: [1] 0.034 | [2] 0.047 | [3] -0.032 | [4] -0.029 | [5] 0.005

VPS11 (UniProt Q9H270)
Chain of UniProt Q9H270 (Q9H270 whole entry, looked up): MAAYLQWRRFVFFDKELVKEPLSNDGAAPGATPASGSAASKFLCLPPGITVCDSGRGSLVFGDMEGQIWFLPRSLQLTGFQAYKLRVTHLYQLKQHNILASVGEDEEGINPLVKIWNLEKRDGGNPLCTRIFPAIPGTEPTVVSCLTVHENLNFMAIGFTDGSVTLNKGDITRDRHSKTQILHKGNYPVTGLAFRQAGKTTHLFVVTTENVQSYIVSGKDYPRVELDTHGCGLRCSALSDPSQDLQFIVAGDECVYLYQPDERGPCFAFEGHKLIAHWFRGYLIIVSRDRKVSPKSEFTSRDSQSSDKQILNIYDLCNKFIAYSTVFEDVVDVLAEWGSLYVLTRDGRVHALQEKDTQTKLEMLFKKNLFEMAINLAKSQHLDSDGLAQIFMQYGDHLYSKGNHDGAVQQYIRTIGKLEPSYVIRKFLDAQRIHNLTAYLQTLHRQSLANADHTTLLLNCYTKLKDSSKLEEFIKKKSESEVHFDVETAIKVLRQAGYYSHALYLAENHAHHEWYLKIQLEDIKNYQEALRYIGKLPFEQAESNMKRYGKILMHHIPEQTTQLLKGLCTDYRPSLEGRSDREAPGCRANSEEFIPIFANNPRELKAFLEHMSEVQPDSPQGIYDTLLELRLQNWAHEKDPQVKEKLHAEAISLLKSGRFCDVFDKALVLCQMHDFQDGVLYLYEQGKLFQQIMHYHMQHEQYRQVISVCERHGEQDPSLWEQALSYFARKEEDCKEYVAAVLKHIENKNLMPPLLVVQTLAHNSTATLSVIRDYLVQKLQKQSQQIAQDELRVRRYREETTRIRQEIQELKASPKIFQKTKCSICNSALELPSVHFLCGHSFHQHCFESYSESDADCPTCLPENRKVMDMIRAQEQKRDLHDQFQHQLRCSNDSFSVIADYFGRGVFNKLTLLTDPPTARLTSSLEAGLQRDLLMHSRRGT
inactive: [1] -0.089 | [2] 0.014 | [3] 0.118 | [4] -0.001 | [5] -0.047

XPNPEP3 (UniProt Q9NQH7)
inactive: [1] -0.004 | [2] 0.018 | [3] 0.07 | [4] -0.009 | [5] 0.006

TRMT10C (UniProt Q7L0Y3)
inactive: [1] -0.018 | [2] 0.029 | [3] 0.085 | [4] 0.005 | [5] -0.08

WBP4 (UniProt O75554)
inactive: [1] 0.012 | [2] 0.009 | [3] -0.024 | [4] 0.014 | [5] 0.051

USP24 (UniProt Q9UPU5)
inactive: [1] 0.114 | [2] 0.02 | [3] 0.105 | [4] -0.198 | [5] -0.033

UFD1 isoform 1 (UniProt Q92890)
Chain of UniProt Q92890 (Q92890 whole entry, looked up): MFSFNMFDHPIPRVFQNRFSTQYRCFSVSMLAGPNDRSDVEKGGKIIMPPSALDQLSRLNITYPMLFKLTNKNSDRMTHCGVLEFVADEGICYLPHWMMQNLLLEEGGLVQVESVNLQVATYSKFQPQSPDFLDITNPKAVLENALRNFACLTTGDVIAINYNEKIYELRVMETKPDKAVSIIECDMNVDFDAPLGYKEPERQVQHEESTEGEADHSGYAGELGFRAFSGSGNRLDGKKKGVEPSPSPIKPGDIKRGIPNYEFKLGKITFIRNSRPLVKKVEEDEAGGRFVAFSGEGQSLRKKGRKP
inactive: [1] -0.011 | [2] 0.038 | [3] 0.033 | [4] -0.045 | [5] 0.019

TRIP10 isoform 2 (UniProt Q15642)
Chain of UniProt Q15642 (Q15642 whole entry, looked up): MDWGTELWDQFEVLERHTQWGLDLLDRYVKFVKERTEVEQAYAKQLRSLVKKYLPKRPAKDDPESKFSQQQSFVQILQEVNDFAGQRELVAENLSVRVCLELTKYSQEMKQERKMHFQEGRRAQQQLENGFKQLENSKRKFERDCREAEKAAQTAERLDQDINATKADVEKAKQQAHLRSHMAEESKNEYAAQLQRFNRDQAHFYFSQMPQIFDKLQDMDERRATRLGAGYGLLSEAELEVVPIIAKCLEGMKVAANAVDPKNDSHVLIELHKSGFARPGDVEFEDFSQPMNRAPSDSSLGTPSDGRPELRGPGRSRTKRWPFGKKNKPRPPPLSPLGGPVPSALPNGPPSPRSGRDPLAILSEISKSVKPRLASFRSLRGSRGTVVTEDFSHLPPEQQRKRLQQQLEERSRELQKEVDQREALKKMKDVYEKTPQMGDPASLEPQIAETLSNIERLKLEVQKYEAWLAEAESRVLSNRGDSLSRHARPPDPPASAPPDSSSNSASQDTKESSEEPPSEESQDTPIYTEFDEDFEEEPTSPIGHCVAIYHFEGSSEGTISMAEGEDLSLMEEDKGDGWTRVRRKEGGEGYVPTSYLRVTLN
inactive: [1] -0.039 | [2] 0.085 | [3] 0.222 | [4] 0.03 | [5] -0.026

WDR37 isoform 2 (UniProt Q9Y2I8)
Chain of UniProt Q9Y2I8 (Q9Y2I8 whole entry, looked up): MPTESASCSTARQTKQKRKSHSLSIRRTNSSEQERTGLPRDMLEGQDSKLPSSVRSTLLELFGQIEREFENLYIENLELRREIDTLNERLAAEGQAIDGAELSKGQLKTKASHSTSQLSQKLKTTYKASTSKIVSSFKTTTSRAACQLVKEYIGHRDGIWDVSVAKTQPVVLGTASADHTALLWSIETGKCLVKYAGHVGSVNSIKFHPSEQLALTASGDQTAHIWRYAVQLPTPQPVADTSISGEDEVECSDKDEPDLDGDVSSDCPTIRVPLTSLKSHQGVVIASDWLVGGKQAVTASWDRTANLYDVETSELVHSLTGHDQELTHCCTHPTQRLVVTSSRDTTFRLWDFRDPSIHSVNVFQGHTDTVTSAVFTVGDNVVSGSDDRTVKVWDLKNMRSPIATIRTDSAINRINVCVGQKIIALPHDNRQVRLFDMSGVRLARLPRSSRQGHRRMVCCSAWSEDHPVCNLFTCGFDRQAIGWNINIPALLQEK
inactive: [1] 0.039 | [2] -0.06 | [3] 0.062 | [4] 0.079 | [5] 0.054

TTI2 (UniProt Q6NXR4)
Chain of UniProt Q6NXR4 (Q6NXR4 whole entry, looked up): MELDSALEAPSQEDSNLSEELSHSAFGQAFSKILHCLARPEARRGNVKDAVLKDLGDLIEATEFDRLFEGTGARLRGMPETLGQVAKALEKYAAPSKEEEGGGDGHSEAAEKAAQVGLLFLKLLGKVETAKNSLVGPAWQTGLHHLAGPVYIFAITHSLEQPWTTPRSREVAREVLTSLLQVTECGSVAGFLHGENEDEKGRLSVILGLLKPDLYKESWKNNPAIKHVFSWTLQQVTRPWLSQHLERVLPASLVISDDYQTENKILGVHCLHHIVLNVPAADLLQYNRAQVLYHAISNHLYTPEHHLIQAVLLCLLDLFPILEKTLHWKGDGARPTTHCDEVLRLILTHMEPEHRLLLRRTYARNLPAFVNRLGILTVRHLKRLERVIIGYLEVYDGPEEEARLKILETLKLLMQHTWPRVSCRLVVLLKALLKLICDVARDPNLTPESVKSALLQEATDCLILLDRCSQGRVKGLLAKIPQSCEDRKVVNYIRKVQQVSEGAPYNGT
inactive: [1] 0.07 | [2] 0.027 | [3] 0.031 | [4] 0.028 | [5] 0.041

WDR4 isoform 3 (UniProt P57081)
inactive: [1] -0.18

USP48 (UniProt Q86UV5)
inactive: [1] 0

VRK1 (UniProt Q99986)
inactive: [1] -0.13 | [2] 0.02 | [3] 0.178 | [4] -0.019 | [5] -0.136

USP34 (UniProt Q70CQ2)
inactive: [1] -0.083 | [2] 0.081 | [3] 0.142 | [4] -0.003 | [5] 0.034

TMEM128 (UniProt Q5BJH2)
Chain of UniProt Q5BJH2 (Q5BJH2 whole entry, looked up): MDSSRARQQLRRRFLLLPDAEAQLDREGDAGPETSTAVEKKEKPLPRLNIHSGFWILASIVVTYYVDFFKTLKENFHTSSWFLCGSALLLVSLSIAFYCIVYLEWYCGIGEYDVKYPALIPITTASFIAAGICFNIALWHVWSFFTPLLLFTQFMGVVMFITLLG
inactive: [1] -0.038 | [2] -0.001 | [3] 0.185 | [4] -0.1 | [5] 0
